An excerpt weighted towards active compounds, which were near 1.8% of everything screened.
APP transl inh = inhibitors of APP translation via 5'UTR reporter, primary screen, APP 5'UTR luciferase, SH-SY5Y cells; SH-SY5Y APP 5'UTR-luciferase reporter, luminescence; inhibition, % at 2 µM; 190,000 compounds, 0.82% hits;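 active means inhibition above a set limit, derived from the sample mean plus 3 SD, cut at about 45% in these data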
KLF5 inh = KLF5 expression inhibitors, primary screen, DLD-1 cells, luminescence; DLD-1 KLF5 promoter-luciferase reporter; inhibition, % at 5 µM; 290,000 compounds, 0.23% hits;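 active means inhibition above a per-plate limit of that plate's mean compound inhibition plus 3 SD, cut at about 60% in these data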;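 further: 0% = DMSO wells and 100% = LY294002 at 200 µM; higher means less KLF5 promoter-driven luciferase light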
IEC-6 cytotox = cytotoxicity in IEC-6 intestinal epithelial cells, primary screen, cytotoxicity control for KLF5 inhibitor project, cell-based, luminescence; IEC-6 cytotoxicity, luminescence viability; inhibition, % at 5 µM; 290,000 compounds, 0.78% hits;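 further: 0% = plate median of test compound wells and 100% = cytotoxic reference compound wells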
BaF3 tox = parental Ba/F3 cell viability inhibition, counter-screen for JAK2V617F inhibitor project, murine pro-B, CellTiter-Glo luminescence | inhibition, % at 5.6 µM | 220,000 compounds, 1.1% hits | CellTiter-Glo ATP luminescence | AID 1486, 2009;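 active means inhibition above a per-campaign cutoff, the mean inhibition of all tested compounds plus 3 SD, cut at about 27% in these data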;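 further: 0% = DMSO wells and 100% = JAK Inhibitor I control wells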
Ba/F3 V617F tox = reduced viability of JAK2V617F-dependent Ba/F3 cells, primary screen, JAK2V617F inhibitor project, cell-based, Ba/F3 EpoR-JAK2V617F, luminescence; 220,000 compounds, 1.1% hits; ATP luminescence; inhibition, % at 5.6 µM;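 active means inhibition above the campaign mean plus 3 SD over all tested compounds, cut at about 24% in these data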;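 further: cytokine-independent growth of Ba/F3 cells driven by EpoR plus mutant JAK2; 0% = DMSO-treated cells and 100% = JAK inhibitor I control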
IEC-6 cytotox cf = cytotoxic compounds in IEC-6 epithelial cells, confirmation, cytotoxicity control, cell-based, luminescence; shares compounds with IEC-6 cytotox; IEC-6 rat intestinal epithelial viability; inhibition, % at 5 µM; 1,900 compounds, 63% hits;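 further: 0% = vehicle and 100% = reference cytotoxic drug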
An asterisk follows results filed as active; . = not tested or not shown; ! = not active in a repeat. Unless noted, no stated cut-off is given here; in the data, active means inhibition above about 22%; inactive means the rest.

SMILES	APP transl inh	KLF5 inh	IEC-6 cytotox	BaF3 tox	Ba/F3 V617F tox	IEC-6 cytotox cf
CCN(CC)S(=O)(=O)c1ccc(N/N=C(\C)c2ccncc2)nc1	.	16	-2	.	.	.
O=[N+]([O-])c1c(Nc2cccc(O)c2)cc(Cl)c2nonc12	.	4	100*	.	.	29*
CC(=O)c1ccc(N/N=C(/C(N)=O)C2=NC(C)(C)Cc3ccccc32)cc1	27	24	40*	0	-1	33*
Cc1c(C(=O)OCC(C)C)[nH]c2c1C(=O)CC(c1ccco1)C2 (stereo not drawn)	96*	47	81*	76*	79*	57*
COc1ccc(Cl)cc1S(=O)(=O)NC(C)C(=O)NCc1ccc2c(c1)OCO2 (stereo not drawn)	.	-14	6	.	.	.
Brc1ccc2ncnc(Nc3cccc4ccccc34)c2c1	-14	15	28*	8	0	41*
Cc1ccc(C(=O)OCn2ncc(Cl)c(Cl)c2=O)cc1	92*	8	44*	56*	39*	56*
CC(C)COc1ccc(S(=O)(=O)n2cc(F)c(=O)[nH]c2=O)cc1	-5	-14	85*	63*	61*	-1
CCn1nc(C)c(CN2CCC(n3nccc3NC(=O)Cc3ccccc3)CC2)c1C	.	6	7	.	.	.
Cc1ccsc1/C=N/Nc1cccc(C(=O)O)c1	42	11	-6	3	0	.
COc1cc(OC)cc(C(=O)N/N=C(\C)CC(=O)Nc2ccccn2)c1	.	29	74*	.	.	6
O=C(CN1C(=O)c2cccnc2Oc2ccc(Cl)cc21)NCCCc1ccccc1	.	11	-1	.	.	.
COc1ccc(Oc2c(C(F)(F)F)oc3cc(OCC(=O)O)ccc3c2=O)cc1	.	-23	0	.	.	.
Cc1cccc(C)c1NC(=O)c1nc(S(=O)(=O)Cc2ccccc2)ncc1Cl	.	18	38*	.	.	15
CCC(C)NCCOCCOc1ccc(Cl)c(C)c1C (stereo not drawn)	-11	1	-2	4	-1	.
CC1CCC(C(C)C)C(OC(=O)Cn2c(-c3ccccc3)[n+](C)c3ccccc32)C1 (stereo not drawn)	-19	18	28*!	93*	101*	18
COc1ccc(NC(=S)/N=C(\N)Nc2nc(C)c3ccccc3n2)cc1	.	-2	11	3	-1	.
O=C(CCCN1C(=O)C2CC=CCC2C1=O)Nc1cccc(F)c1 (stereo not drawn)	.	-8	1	.	.	.
Cc1ccc(NC(=O)CNC(C)c2ccccc2)cc1 (stereo not drawn)	.	-49	2	.	.	.
NC(=S)N/N=C/c1ccc(C(F)(F)F)cc1	-1	19	39*	35*	66*	18
COc1ccc(S(=O)(=O)NCc2ccccn2)cc1NC(=O)c1ccccc1	.	47	45*	.	.	45*
O=C(Nc1ccc2c(c1)OCCO2)C(=O)c1c[nH]c2ccccc12	.	38	66*	.	.	46*
Nc1nc(Nc2ccccc2F)nc(NCCO)c1[N+](=O)[O-]	.	-32	-8	0	-4	.
CC1Cc2ccccc2N1C(=O)c1cnc2ccccn2c1=O (stereo not drawn)	-3	-4	2	6	-3	.
CC1=C(C(=O)OCc2ccc3c(c2)OCO3)C(c2ccc(F)cc2)NC(=O)N1 (stereo not drawn)	44	41	38*	31*	52*	47*
SMILES	APP transl inh	KLF5 inh	IEC-6 cytotox	BaF3 tox	Ba/F3 V617F tox	IEC-6 cytotox cf
O=C(CSc1nnc(NC(=O)C2CC(=O)N(c3ccc(F)cc3)C2)s1)NC1CCCC1 (stereo not drawn)	.	-34	1	.	.	.
CCOC(=O)N/N=C/c1c(C)nn(-c2cccc(C(F)(F)F)c2)c1Cl	86*	14	44*	42*	67*	53*
CCn1cnc2cc(NS(=O)(=O)c3ccc(OC)c(OC)c3)ccc21	.	-28	5	.	.	.
Nc1nc(C(=O)N2CCOCC2)nn1S(=O)(=O)c1ccc(Cl)cc1	4	-11	-2	13	7	.
O=c1c2ccccc2[nH]c(=S)n1CCCN1CCN(c2ccccc2)CC1	.	2	34*	.	.	18
Cc1ccc2oc(/N=C(\N)NC(=O)C3CC3)nc2c1	.	-14	32*	29*	38*	31*
COc1ccc(CCNc2c3ccccc3nc3ccccc23)cc1OC	.	-4	0	-7	6	.
COc1ccc(N(C)C(=O)c2ccc(NC(=O)CCS(=O)(=O)c3cccs3)cc2)cc1	.	-48	-4	.	.	.
Cc1[nH]c2ccccc2c1/C=N/Nc1nc(Nc2ccc(F)cc2)nc(N2CCOCC2)n1	13	18	56*	10	0	96*
CC(C)(C)NC(=O)c1ccc(NC(=O)CSc2ccccc2)cc1	0	-21	4	6	2	.
CCN(CC)S(=O)(=O)c1ccc(N2CCCC2)c(NC(=O)Cc2c(F)cccc2Cl)c1	.	-14	-3	.	.	.
COc1cc(OC)cc(-c2oc3cccnc3c2C#CCCO)c1	.	-20	25*	.	.	17
CCOC(=O)/C(=N\Nc1ccccc1)S(=O)(=O)c1ccccc1	10	-17	6	7	1	.
CC(C)Cc1nnc(NC(=O)Cc2ccc([N+](=O)[O-])cc2)s1	9	-5	4	8	0	.
COc1ccc(-c2c[n+](CC(=O)N3c4ccccc4Sc4ccccc43)c3n2CCC3)cc1	.	-41	-1	0	-1	.
Cc1csc(Nc2nc(N)c(C(=O)Nc3cc(Cl)ccc3F)o2)n1	.	-23	8	.	.	.
COCCn1c(=S)[nH]c2cc(C(=O)N(CCO)Cc3ccccc3)ccc2c1=O	.	1	2	.	.	.
Cc1cccc(OCCN2C(=O)C(=O)c3cc(C)ccc32)c1	93*	-26	79*	84*	86*	56*
C/C(CC(=O)Nc1ccc2c(c1)OCO2)=N\NC(=O)C(c1ccccc1)c1ccccc1	-25	-6	5	9	6	.
CCc1ccc(CNC(=O)Cc2ccc(NC(=O)C3=C(C)OCCS3)cc2)cc1	.	43	78*	.	.	53*
CC(=O)Nc1ccc(NC(=O)CN(C)S(=O)(=O)c2ccc3c(c2)CCC(=O)N3)cc1	.	0	-9	.	.	.
O=C(Nc1ccc(N2CCCC2)c(Cl)c1)c1ccc([N+](=O)[O-])o1	78*	-5	71*	-1	75*	36*
O=S(=O)(Nc1ccc(-c2csc(-c3ccccc3)n2)cc1)c1ccc(F)cc1	4	-33	1	0	3	.
COc1ccc2c(c1)C(C)=CC(C)(C)N2S(=O)(=O)c1ccc(Br)cc1	93*	22	68*	69*	74*	57*
Cc1nnc(N/N=C/c2ccc(-c3ccc(Br)cc3)o2)n1N	-8	-36	37*	7	1	-11
Cc1ccc(/C=N/NC(=O)c2cccnc2)o1	11	-36	3	2	-1	.
CN1CCc2c(sc(NC(=O)c3ccc([N+](=O)[O-])o3)c2C(N)=O)C1	.	34	101*	.	.	88*
COc1ccc(CNC(=O)COc2ccc(OC)cc2)cc1	.	-16	0	.	.	.
